This is a sample that favours compounds with a hit; in the whole collection about 11% have one here.
L3MBTL1 inh – inhibitors of human L3MBTL1 | AlphaScreen L3MBTL1–H3K9me1 peptide binding | Potency, µM (top dose mostly 57.1 µM), inactives show at the highest dose activity, negative = inhibition, actives largely listed as inhibitors | actives 0.66% (n = 230,000) | AID 485360; also: potency is read from the fitted curve at half-maximal effect; % is scaled to controls: 0 for no effect and ±100 for the full control effect; nearly all actives have a fitted effect of over 60% in size
Target sequence (Q9Y468 whole entry, looked up): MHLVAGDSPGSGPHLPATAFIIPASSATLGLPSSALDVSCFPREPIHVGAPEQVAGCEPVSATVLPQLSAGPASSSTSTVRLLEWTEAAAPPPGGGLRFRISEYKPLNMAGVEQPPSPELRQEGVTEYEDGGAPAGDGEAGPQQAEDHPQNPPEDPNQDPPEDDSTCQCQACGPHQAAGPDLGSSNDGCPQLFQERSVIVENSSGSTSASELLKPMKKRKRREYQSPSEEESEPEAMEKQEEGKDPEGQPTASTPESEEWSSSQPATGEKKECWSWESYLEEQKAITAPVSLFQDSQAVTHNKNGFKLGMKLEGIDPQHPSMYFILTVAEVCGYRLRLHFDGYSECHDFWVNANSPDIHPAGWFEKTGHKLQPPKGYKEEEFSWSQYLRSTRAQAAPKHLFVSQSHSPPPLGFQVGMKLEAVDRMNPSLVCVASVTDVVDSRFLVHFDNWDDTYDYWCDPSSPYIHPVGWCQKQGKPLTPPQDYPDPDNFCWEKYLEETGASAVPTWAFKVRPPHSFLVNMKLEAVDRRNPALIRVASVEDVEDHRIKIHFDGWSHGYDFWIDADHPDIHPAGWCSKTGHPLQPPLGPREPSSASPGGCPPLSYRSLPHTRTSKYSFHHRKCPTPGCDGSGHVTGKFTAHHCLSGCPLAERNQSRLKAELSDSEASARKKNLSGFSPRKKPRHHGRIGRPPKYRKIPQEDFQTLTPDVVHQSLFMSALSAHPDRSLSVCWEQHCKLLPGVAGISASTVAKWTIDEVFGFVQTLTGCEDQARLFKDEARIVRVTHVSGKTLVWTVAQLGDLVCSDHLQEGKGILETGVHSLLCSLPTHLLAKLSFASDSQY
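AlphaScreen assay: L3MBTL1 (50 nM final) was preincubated 30 min at room temperature with biotinylated H3(1-15)K9me1 peptide (75 nM final), then 30 min with library compounds; streptavidin donor and nickel chelate acceptor beads (10 ug/mL final) added, 30 min dark.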
G9a block – inhibitors of human histone lysine methyltransferase G9a; G9a H3K9 monomethylation, AlphaScreen, 2 h; Q96KQ7; actives 8.8% (n = 350,000); Potency, µM (highest dose often 102 µM), for inactives: at the highest dose activity, negative = inhibition, actives largely listed as inhibitors; also: potency is read from the fitted curve at half-maximal effect; % is scaled to controls: 0 for no effect and ±100 for the full control effect; nearly all actives have a fitted effect of over 75% in size
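Step 1: enzyme (final 20 nM) with compound, 15 min RT. Step 2: substrate peptide 500 nM and SAM 20 uM, 2 h RT. Step 3: anti-H3K9me1 antibody and AlphaScreen beads, 10 min, then plate read.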
HP1b chromo inh – blocks HP1-beta chromodomain binding to methylated histone tails. Potency, µM (top dose mostly 114 µM), without a hit: at the highest dose activity change, negative = inhibition, most hits filed as inhibitors. actives 0.56% (n = 390,000). P83916. AlphaScreen HP1-beta / biotin-H3K9me3 peptide binding; also: potency is read from the fitted curve at half-maximal effect; nearly all actives have a fitted effect of over 70% in size
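Compound inhibition of the preformed complex between 50 nM HP1-beta and 50 nM biotinylated H3K9me3 peptide was read by AlphaScreen. Buffer was PBS pH 7.4 with 0.01% Tween-20. Incubations ran 30 min at room temperature, with 10 ug/mL donor/acceptor beads.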
BAZ2B inh – blocks human BAZ2B | AID 504333 | Potency, µM (top dose mostly 114 µM), without a hit: at the highest dose activity change, negative = inhibition, actives largely listed as inhibitors | AlphaScreen BAZ2B-H3K14Ac peptide displacement | Q9UIF8 | actives 4.4% (n = 360,000); also: potency is read from the fitted curve at half-maximal effect; % is scaled to controls: 0 for no effect and ±100 for the full control effect; nearly all actives have a fitted effect of over 60% in size
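BAZ2B (50 nM) with biotin-H3(5-23)K14Ac peptide (50 nM) in PBS pH 7.4, 0.01% Tween-20, preformed 30 min, then compound 30 min at room temperature; top concentration 110uM. AlphaScreen streptavidin donor/nickel chelate acceptor beads (10 ug/mL final), 20 min dark, signal read.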
PI5P4Ka inh – blocks human PI5P4K alpha kinase activity | P48426 | PI5P4Kalpha enzyme, ADP-Glo luminescence, 60 min; hits give low values | max response, % | actives 1.2% (n = 330,000); active = max response of -50% or lower; inconclusive = between -30% and -50%; inactive = -30% or higher; also: value at the top dose of about 77 µM; % is scaled to controls: 0 for no effect and ±100 for the full control effect
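PI5P4Kalpha ADP-Glo assay; 5 microM ATP final; 60 min RT reaction; HEPES pH 7.4/EGTA/CHAPS, 5% DMSO; controls lacking substrate or enzyme; luminescent end-point.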
JMJD2A Tudor inh – blocks the human JMJD2A Tudor domain; O75164; AlphaScreen JMJD2A-Tudor / H3K4me3 peptide binding; Potency, µM (highest dose often 114 µM), for the others: at the top dose activity change, negative = inhibition, usual class: inhibitors; actives 4.4% (n = 390,000); also: potency is read from the fitted curve at half-maximal effect; % is scaled to controls: 0 for no effect and ±100 for the full control effect; nearly all actives have a fitted effect of over 50% in size
The depositor's hits bear a star; ? = inconclusive; . = no result shown; ! = a repeat was not active; [ ] = dose if it differs, or a comment. Unless noted, calls follow the shape of the dose curve; as a rule, active = well fitted inhibition curve with a large enough effect; inconclusive = small, poorly fitted or top-dose-only effect; inactive = no such curve, though single readings can be large or run the other way.

SMILES | L3MBTL1 inh | G9a block | HP1b chromo inh | BAZ2B inh | PI5P4Ka inh | JMJD2A Tudor inh
COc1ccc(-n2c(-c3ccco3)nc3c(cnn3-c3ccc(Cl)cc3)c2=O)cc1 | . | ? | 20% | . | . | -25%
CCCCn1c(C)c(C(=O)OCC)c2c(CN3CCOCC3)c(O)ccc21 | . | ? | -9% | -38% | . | ?
Cn1cc2c([N+](=O)[O-])cc([N+](=O)[O-])cc2n1 | -12% | 79µM* | . | ? | . | .
Cc1cc2c(cc1C)-n1c(-c3ccccc3)c3c(=O)n(C)c(=O)n(C)c3c1C(c1ccco1)N2 (stereo unspecified) | . | -34%[59 µM] | 12% | ? | . | -29%
O=C(N=Nc1c(O)[nH]c(=O)[nH]c1=O)C1COc2ccccc2O1 (stereo unspecified) | 7% | 45µM* | 29% | -5% | 5 | -3%
O=c1[nH]c(O)c(N=Nc2ccc3c(c2)OCCO3)c(=O)[nH]1 | -24% | 50µM* | -23% | ? | 1 | ?
Cn1cc(P(=S)(c2ccccc2)c2ccccc2)c2ccccc21 | . | . | . | . | . | -12%
COc1ccccc1N1C(=O)NC(=O)C2(Cc3cc(C)ccc3N(C)C2)C1=O (stereo unspecified) | 0% | 8.9µM* | 30% | -5% | . | -30%
COc1ccccc1-n1c(O)c(C=NCCCn2ccnc2)c(=O)[nH]c1=O | 7% | -10%[59 µM] | 36% | -26% | -1 | -1%
O=C(CO)C(O)C(O)C(O)CO (stereo unspecified) | 3% | 4%[12.7 µM] | 13% | 8% | ? | 56µM*
CN1CCN(Cc2nc3ccccc3n2C)CC1 | 1% | ? | 35% | -3% | 1 | -3%
COc1ccc(CNCCc2ccc(Cl)cc2)c(OC)c1OC | 1% | 35µM* | ? | ? | 10 | 32µM*
CCOC(=O)c1c(P(=O)(N2CCOCC2)N2CCOCC2)noc1N | -8% | -26% | 70% | 9% | 3 | -2%[11.4 µM]
O=C1/C(=C/c2ccncc2)N2CCC1CC2 | . | -5%[59 µM] | 50% | -18% | 1 | 1%
CCCCC(CC)COP(=O)(OCC(CC)CCCC)OCC(CC)CCCC (stereo unspecified) | ? | 6%[0.501 µM] | 33% | 14% | 12 | 14%
O=C1NC(=S)NC(=O)C1=Cc1ccc(Br)s1 | -6% | . | ? | 56µM* | -85* | 28µM*
Fc1cccc(F)c1CN1CCN(c2ccc(Cl)cc2)CC1 | . | 13% | -1% | -7% | 25 | -18%
O=C(O)CNC1c2ccccc2CSc2ccccc21 (stereo unspecified) | . | . | 5% | . | 2 | 18µM*
CCCCN1C(=O)/C(=C/C=C/c2ccco2)C(=O)NC1=S | 3.5µM* | 7.9µM* | 35µM* | 35µM* | -85* | 22µM*
COc1cccc(-n2c(CNC(=O)OC(C)(C)C)n[nH]c2=S)c1 | 36% | 28µM* | 30% | 32% | 3 | 10µM*
CN1C2CCC1CC(OC(c1ccc(F)cc1)c1ccc(F)cc1)C2 (stereo unspecified) | . | 12%[59 µM] | . | . | . | .
CCCCC(=O)N/N=C/c1c(O)n(CCCC)c(=S)[nH]c1=O | ? | 20% | 19% | 71µM* | -18 | -26%
CCC12CN3CC(CC)(CN(C1)C3c1c(C)[nH]c(=O)[nH]c1=O)C2=O (stereo unspecified) | . | ? | 45% | -34% | . | -8%
O=c1c(/C=N/N2CCOCC2)c(O)n(-c2ccccc2)c(=S)n1-c1ccccc1 | 3% | 50µM* | 11% | ? | 0 | -12%
CCCCCSc1cc(OC)c(CCN(C)C)cc1OC | 3% | 3%[59 µM] | ? | 45µM* | 13 | ?
SMILES | L3MBTL1 inh | G9a block | HP1b chromo inh | BAZ2B inh | PI5P4Ka inh | JMJD2A Tudor inh
CCOC(=O)c1c(/N=C/C2C(=O)NC(=S)NC2=O)sc2c1CCC2 | -17% | ? | 40% | -19% | -78* | 50µM*
Clc1ccc(C2CC3CCC2N3)cn1 (stereo unspecified) | . | 41%[59 µM] | . | . | . | .
Cc1ccc(Cl)c(O)c1 | . | 30%[59 µM] | . | . | . | .
CCC1CCCCN1CC(=O)c1ccc(OC(F)F)cc1 (stereo unspecified) | 0% | 14µM* | 53% | 1% | -4 | -1%
O=C1NC(=O)N(Cc2ccccc2Cl)C(=O)/C1=C/N1CCOCC1 | -6% | ? | 39% | -2% | ? | -13%
C[N+]1(C)CCO[C@](O)(c2ccc(-c3ccc([C@]4(O)C[N+](C)(C)CCO4)cc3)cc2)C1 | . | 13%[21.5 µM] | . | . | . | .
COC(=O)C1=Nc2ccccc2/C1=C\c1c(O)n(-c2cc(OC)ccc2OC)c(=O)[nH]c1=O | 8% | ? | ? | 79µM* | -66* | -15%[57.1 µM]
O=[N+]([O-])c1cc(Cl)c(O)c(-[n+]2c(-c3ccccc3)cc(-c3ccccc3)cc2-c2ccccc2)c1 | -6% | 50µM* | 5% | ? | -8 | ?
COc1nnc(-c2ccc(N3CCCCC3)c(NC(=O)c3ccc(Cl)cc3)c2)c2ccccc12 | . | ? | 13% | -7% | . | -7%
CCN(CC)CCN=Cc1c(O)n(Cc2ccco2)c(=O)[nH]c1=O | 0% | . | -12% | -5% | 0 | -9%
CN1[C@@H]2CC[C@H]1CC(OC1c3ccccc3CCc3ccccc31)C2 (stereo partly specified) | -9% | -7%[5.15 µM] | -13% | -25% | 8 | 79µM*
CCCN1CCC[C@@H]2Cc3nc(N)ncc3C[C@H]21 | . | 11µM*! | 24% | . | 4 | -30%
O=C(Nc1ccc(F)c([N+](=O)[O-])c1)c1cccn(Cc2ccccc2)c1=O | . | 2%[59 µM] | 12% | -2% | . | -7%
O=C(NC(=S)Nc1ccccc1N1CCCC1)c1ccccc1Br | . | 10µM* | . | 11µM* | . | .
COc1ccc(CCNCc2ccccc2F)cc1OC | 6% | -7%[59 µM] | 19% | -4% | -6 | -4%
Cc1cccc(N2C(=O)NC(=O)/C(=C/c3cc4c(cc3[N+](=O)[O-])OCO4)C2=O)c1 | . | 8.9µM* | ? | -28% | ? | 79µM*
CC(C)OP(=O)(OC(C)C)C(Nc1ccc([N+](=O)[O-])cc1)c1cccc([N+](=O)[O-])c1 (stereo unspecified) | -13% | -49% | 9% | -28% | -6 | ?
COc1ccccc1CN1CCN(Cc2ccc(Cl)cc2)CC1 | -8% | 3.5µM* | ? | 18µM* | 2 | 40µM*
O=C1c2cccc3cc([N+](=O)[O-])cc(c23)C(=O)N1c1ccccc1O | -2% | 16%[12.7 µM] | 23% | ? | -1 | -9%[11.4 µM]
OCCN1CCN(CCCN2c3ccccc3Sc3ccc(C(F)(F)F)cc32)CC1 | -6% | 11µM*! | 10% | ? | -7 | 79µM*
